# Source: PubChem
# The list is not random: actives were taken first. Their share in the collection is about 1.1%.
# AI-2 QS modul – modulators of Vibrio harveyi AI-2 quorum sensing system; Vibrio harveyi JMH597 AI-2 luminescence/OD600 ratio, 9 h; active compounds read low; strain lacks LuxN and CqsS sensors; 0 = neutral-control median; activity change, % at 7.5 µM; hit rate 0.4% among 300,000; AID 2094; in the data active = activity change below about -75%, passing the limit was not always enough; inconclusive = no clear call, values can overlap the other calls;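 note: luminescence divided by OD600 gain over 9 h not by final OD600 alone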
# NTR1 ag – NTR1 (human) agonism; P30989; NTR1-U2OS beta-arrestin-GFP spot imaging, agonist mode; activation, % at 20 µM; hit rate 0.17% among 330,000;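 active = activation at or above 40% of the spot to cytoplasm intensity ratio, with at least 20 cells analyzed; inconclusive = wells under 20 cells, flagged as cytotoxic or low count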;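 note: 0% = DMSO without peptide and 100% = 100 nM NTR1 peptide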
# Pemphigus Ab inh – inhibitors of pemphigus antibody binding to human desmoglein-3; hit rate 0.48% among 310,000; binding (percent of control), % at 10 µM; DSG3-coupled beads, scFv-anti-DSG3-GFP binding, flow cytometry; active compounds read low;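 active = binding more than 3 SD below its plate's average and above zero; inconclusive = below that plate limit but binding exactly zero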;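 note: hits lower antibody fragment binding to DSG3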
# VLA-4 inh – inhibition in a human VLA-4 binding assay. P13612. VLA-4 expressing cells, ligand binding flow cytometry. inhibition, % (about 7 µM as worked out from the volumes in the protocol). hit rate 0.2% among 330,000; in the data active = inhibition above about 50%
# Target sequence (P13612 whole entry, looked up): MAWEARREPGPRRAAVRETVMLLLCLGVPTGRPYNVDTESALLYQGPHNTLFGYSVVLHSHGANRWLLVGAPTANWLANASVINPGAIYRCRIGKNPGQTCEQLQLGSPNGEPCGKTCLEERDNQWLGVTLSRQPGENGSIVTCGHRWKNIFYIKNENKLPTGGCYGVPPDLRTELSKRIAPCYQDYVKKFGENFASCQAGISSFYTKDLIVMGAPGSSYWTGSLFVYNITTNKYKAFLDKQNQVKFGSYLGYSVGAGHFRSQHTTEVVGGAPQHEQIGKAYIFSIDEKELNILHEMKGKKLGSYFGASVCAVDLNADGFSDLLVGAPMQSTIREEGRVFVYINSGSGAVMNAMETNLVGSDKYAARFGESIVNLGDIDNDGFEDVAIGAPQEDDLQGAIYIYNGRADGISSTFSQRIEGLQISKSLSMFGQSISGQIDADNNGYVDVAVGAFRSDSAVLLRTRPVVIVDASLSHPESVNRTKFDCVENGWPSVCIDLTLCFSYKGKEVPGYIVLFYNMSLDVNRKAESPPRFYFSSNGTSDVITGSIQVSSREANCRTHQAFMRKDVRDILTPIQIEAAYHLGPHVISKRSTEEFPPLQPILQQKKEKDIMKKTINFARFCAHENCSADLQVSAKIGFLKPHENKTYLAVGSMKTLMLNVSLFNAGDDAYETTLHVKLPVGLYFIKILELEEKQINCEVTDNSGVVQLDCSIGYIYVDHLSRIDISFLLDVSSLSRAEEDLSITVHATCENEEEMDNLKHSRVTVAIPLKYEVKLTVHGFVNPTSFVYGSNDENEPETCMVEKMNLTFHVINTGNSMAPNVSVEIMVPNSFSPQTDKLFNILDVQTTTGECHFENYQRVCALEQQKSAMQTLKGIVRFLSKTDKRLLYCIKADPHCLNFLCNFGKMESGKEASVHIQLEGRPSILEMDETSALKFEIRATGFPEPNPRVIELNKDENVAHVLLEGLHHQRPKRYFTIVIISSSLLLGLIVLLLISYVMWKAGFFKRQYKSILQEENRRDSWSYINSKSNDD
# The depositor's hits bear a star; ? = inconclusive; nt = no result given; ! = repeats disagree.
SMILES,AI-2 QS modul,NTR1 ag,Pemphigus Ab inh,VLA-4 inh
Cc1cc(Br)ccc1NC(=O)CN(C)C(=O)c1cccc(S(=O)(=O)N2CCN(C)CC2)c1,nt,nt,93.7,nt
O=C(COc1nncc2ccccc12)NCCC1=CCCCC1,-76.9*,0.5,101.8,17.7
O=C(Cc1ccccc1)NNC(=S)NC(=O)c1cccs1,-83.4*,-0.5,110.0,3.2
COc1cccc(/C=N/Nc2ncnc(Cl)c2N)c1O,-81.8*,1.4,110.9,-17.2
O=[N+]([O-])c1ccc(/C=N/Nc2ccnc3cc(Cl)ccc23)o1,-185.0*,-0.5,95.6,-21.6
Cc1ccc(NC(=O)CSC(C)C(=O)OCc2cc(=O)oc3cc(O)ccc23)cc1 (stereo unspecified),nt,nt,98.8,nt
O=C(CN(C1CCCCC1)C1CCCCC1)N1CCc2ccccc2C1,15.6,5.2,41.3*,5.0
COc1ccc(S(=O)(=O)Nc2ccc(Cc3ccncc3)cc2)cc1OC,30.9,-0.2,39.5*,11.4
COc1ccc(Cl)cc1NS(=O)(=O)c1cccc(C(=O)NCCCN2CCOCC2)c1,nt,nt,97.2,nt
O=S(=O)(c1cccs1)N1CCN(CC(O)COC2CCCc3ccccc32)CC1 (stereo unspecified),-1.8,-0.5,99.6,5.4
Cc1nn(C)c(C(=O)Nc2ccc(S(=O)(=O)NC34CC5CC(CC(C5)C3)C4)cc2)c1Br,4.5,15.9,17.3*,38.2
CC1(c2ccc([N+](=O)[O-])cc2)NC(=O)N(CC(=O)Nc2ccc(N3CCCCC3)cc2)C1=O (stereo unspecified),-45.7,2.0,86.2,-1.1
Cc1ccc2cccc(CC(=O)NN)c2c1,nt,nt,105.1,nt
CCCCNc1c(-c2ccc(OC)c(SC(C)CC)c2)nc2ccc(Cl)cn12 (stereo unspecified),nt,3.8,102.6,-19.4
Cc1ccc(NC(=O)Cn2nnc3ccccc32)cc1,-10.9,-0.4,99.6,-1.9
Cc1ccc2c(c1)C(=C(C#N)C#N)CCN2,nt,nt,125.2,nt
Nc1nnc2cc(Br)ccc2n1,nt,nt,102.5,nt
O=C(COC(=O)c1cc2ccccc2o1)NCc1ccco1,nt,-1.5,nt,8.7
O=C(Oc1ccc(OC(=O)N2CCCCC2)cc1)c1ccccc1,17.7,0.5,67.5*,-1.4
CCCC(C(=O)NC1CCCC1)N(C(=O)Cn1nnc(-c2ccc(C)o2)n1)C1CCCC1 (stereo unspecified),36.8,1.0,89.6*,1.6
O=C(CSc1ccsc1[N+](=O)[O-])Nc1cc(F)ccc1F,6.9,nt,54.3*,nt
Cc1ccc(S(=O)(=O)c2nnn(-c3cccc(F)c3)c2N)cc1,-96.7*,2.6,94.5,4.3
CC(=O)c1ccc(NC(=O)CSc2ccsc2[N+](=O)[O-])cc1,11.1,nt,69.3*,nt
O=C1NC(Cc2ccccc2)c2nc3ccc(Cl)cc3c(=O)n2-c2ccccc21 (stereo unspecified),nt,-1.3,nt,13.9
O=C(c1ccc(COc2ccccc2Cl)o1)N1CCN(Cc2ccc3c(c2)OCO3)CC1,9.3,2.4,?,0.6
SMILES,AI-2 QS modul,NTR1 ag,Pemphigus Ab inh,VLA-4 inh
Cc1nc2sc3c(c2c(=O)n1N)CCC3,7.6,0.9,104.4,5.5
CCn1nnnc1NC(=O)c1cc(Cl)c(OC)c(Cl)c1,16.0,-0.9,106.3,51.9*
O=C(Oc1cccc(C(=S)N2CCOCC2)c1)c1ccccc1,7.5,2.4,-24.4*,-1.1
COc1ccccc1N1CCN(C(=O)[C@@H]2CCCN2C2=NS(=O)(=O)c3ccccc32)CC1,nt,nt,100.5,nt
O=C(CNC(=O)/C=C/c1ccco1)N=Nc1c(O)[nH]c2ccccc12,16.9,0.7,45.0*,2.4
CCS(=O)(=O)c1ccc(O)c(NC(=O)/C=C/c2ccc(Cl)cc2)c1,-82.8*,1.6,101.8,2.0
COc1cc2c3nnc(-c4ccc(F)cc4)c-3cn(Cc3ccc(F)cc3)c2cc1OC,35.1,84.1*,116.0,0.0
O=C(NCc1ccccc1)/C(=C\c1cccc([N+](=O)[O-])c1)NC(=O)c1ccco1,nt,nt,102.7,nt
O=c1cc(-c2ccc(O)cc2)oc2c(O)c(O)c(O)c(O)c12,nt,-0.6,58.2*,6.9
COc1ccc(CNc2ccc3c(c2)ncn3C)cc1OC,13.2,-0.7,99.4,2.5
CC(C)(C)OC(=O)N1CCCN(C(=O)Nc2ccccc2)CC1,20.3,1.4,86.5*,6.6
COc1ccc2nc(C)cc(N/N=C/c3cccc(OC)c3O)c2c1,12.3,41.3*,122.8,-4.8
COc1ccccc1N(CC(=O)N(C)Cc1ccccc1)S(=O)(=O)c1cccs1,nt,3.4,102.5,5.5
COc1cccc(NC(=S)NC2CC(C)CC(C)(C)C2)c1 (stereo unspecified),nt,nt,103.2,nt
